Experimental data taken from PubChem BioAssay (NCATS).
Where “and” joins values, the source holds several entries; their conditions need not be identical. Identical values can stand only once. Results filed as inconclusive are left out. Calls of active or inactive are those of the source. Unless noted, calls come from the whole dose curve; as a rule, active = well fitted curve in the direction sought with a large enough effect; inconclusive = small, poorly fitted or top-dose-only effect, or another doubt; inactive = no such curve, though single readings can be large; an effect the other way counts as inactive or inconclusive.

Assays:
[1] = Cell Viability - NIH 3T3 (AID 541); settings: NIH 3T3 cell viability, qHTS; activity change, negative = cytotoxicity: at 92.2 µM (top of the series);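 note: cells exposed to compound for 40 hours; plate controls were DMSO alone for no effect and tamoxifen positive control for full effect; nearly all actives have a fitted effect of over 25% in size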
How it was run: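 Cells seeded at 1000/well, rested 5 hr at 37 °C, then dosed and incubated 40 hr at 37 °C. CellTiter-Glo added, 20 min room temperature, luminescence read. AC50 by Hill fit.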

[2] = Cell Viability - SH-SY5Y (AID 544); settings: SH-SY5Y neuroblastoma cell viability; viability change, negative = cytotoxic: at 92.2 µM (top of the series);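 note: cells exposed to compound for 40 hours; nearly all actives have a fitted effect of over 55% in size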; note: potency is the fitted concentration of half-maximal effect;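 for viability change, negative = cytotoxic: 0% = DMSO alone and -100% = 100 µM tamoxifen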
How it was run: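 Cells were plated at 1500 per well and allowed 5 hr at 37 °C. Compounds were added across a concentration range and incubated 40 hr at 37 °C. CellTiter-Glo was added for 20 min at room temperature before luminescence reading.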

[3] = Cell Viability - LYMP2-001 (AID 921);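 note: 0% = DMSO only and full inhibition = tetraoctylammonium bromide control wells; nearly all actives have a fitted effect of over 70% in size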
How it was run: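 Cellular ATP loss read by luciferase luminescence after 24 h compound exposure at 37 C in complete medium. LYMP2-001 lymphoblastoid cells, 2500/well; qHTS concentration-response data fitted with Hill equation for AC50.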

[4] = Cell Viability - LYMP1-003 - Assay at 40 hr (AID 964); note: % is set by controls: 0 for no effect and ±100 for the full control effect; nearly all actives have a fitted effect of over 60% in size
How it was run: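 Luminescent ATP signal (CellTiter-Glo) served as the viability read-out after 40 hr compound treatment of human lymphoblastoid LYMP1-003 cells at 37 C. Decreases in ATP were fitted with the Hill equation to give AC50.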

[5] = Cell Viability - LYMP2-004 (AID 966);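 note: plate controls were DMSO only for no effect and tetraoctylammonium bromide control for full effect; nearly all actives have a fitted effect of over 65% in size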
How it was run: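 qHTS cytotoxicity: human lymphoblastoid line, 24 hr compound treatment, 37 C, complete medium. Viability read as cellular ATP via luciferase luminescence; tetraoctylammonium bromide served as positive control.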

[6] = Cell Viability - LYMP2-015 (AID 971);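 note: 0% = DMSO only and full effect = 92 µM tetraoctylammonium bromide; nearly all actives have a fitted effect of over 55% in size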
How it was run: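 Cells are seeded at 2500 per well and incubated 5 hr at 37 C. Compounds are added across a concentration series for 24 hr at 37 C. CellTiter-Glo is added, and luminescence is read after 30 min at room temperature.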

[7] = Cell Viability - LYMP2-017 (AID 972); note: % is set by controls: 0 for no effect and ±100 for the full control effect; nearly all actives have a fitted effect of over 55% in size
How it was run: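 Cytotoxicity is scored as a concentration-dependent drop in cellular ATP in a human lymphoblastoid line after 24 hr treatment at 37 C. Values are AC50s from Hill-equation modelling.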

[8] = Cell Viability - LYMP2-025 (AID 976);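 note: plate controls were DMSO only for no effect and tetraoctylammonium bromide control for full effect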
How it was run: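 Acute cytotoxicity is scored as a concentration-dependent fall in intracellular ATP, measured by luciferase luminescence, in human lymphoblastoid LYMP2-025 cells exposed to compound for 24 hours at 37 C. AC50 values come from standard Hill fits.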

[9] = Cell Viability - LYMP2-006 (AID 978); note: % is set by controls: 0 for no effect and ±100 for the full control effect; nearly all actives have a fitted effect of over 60% in size
How it was run: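 Potency values are Hill-fit AC50s for decreases in intracellular ATP (CellTiter-Glo luminescence). LYMP2-006 lymphoblastoid cells, 2500 per well, were exposed to compound in complete culture medium for 24 hr at 37 C.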

[10] = Cell Viability - LYMP2-010 (AID 981); note: % is set by controls: 0 for no effect and ±100 for the full control effect; nearly all actives have a fitted effect of over 55% in size
How it was run: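 Steps: seed 2500 LYMP2-010 cells per well; incubate 5 hr at 37 C; add compound; incubate 24 hr at 37 C; add CellTiter-Glo, wait 30 min at room temperature; read luminescence. Concentration-response fitted to Hill equation for AC50.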

[11] = Cell Viability - LYMP2-012 (AID 982)
[12] = Cell Viability - LYMP2-014 (AID 983);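 note: plate controls were DMSO only for no effect and 92 µM tetraoctylammonium bromide for full effect; nearly all actives have a fitted effect of over 50% in size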
How it was run: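 Cells are plated at 2500/well and left 5 hr at 37 C. Compounds are added across a concentration range and incubated 24 hr at 37 C in complete medium. CellTiter-Glo is added, and luminescence is read after 30 min at room temperature.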

[13] = Cell Viability - LYMP2-022 (AID 987)
How it was run: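 Cells were seeded at 2500 per well, rested 5 hr at 37 C, and treated with titrated compounds for 24 hr at 37 C. Cellular ATP was then quantified by luciferase luminescence, and AC50 values were derived from Hill-modelled concentration-response curves.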

[14] = qHTS assay for small molecule agonists of retinoid X receptor alpha signaling (AID 588544; calls by dose curve); settings: HEK293T RXRa-UAS-bla, beta-lactamase reporter, 18 h; 530 nm emission
[15] = target: Retinoic acid receptor RXR-alpha (Homo sapiens) (UniProt P19793); assay: as above
[16] = target: Thyroid hormone receptor beta (Homo sapiens) (UniProt P10828); assay: qHTS assay for small molecule agonists of thyroid hormone receptor beta signaling (AID 588545; calls by dose curve)
How it was run: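 Cells (2500/well) were seeded, incubated 4 hrs at 37 C, dosed with a compound series, incubated 18 hrs, loaded with CCF4 dye for 2 hrs at RT, then read for fluorescence. Data were scaled between DMSO (0%) and 10 nM T3 (100%).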

[17] = qHTS assay for small molecule antagonists of retinoid X receptor alpha signaling (AID 588546; active = well fitted inhibition curve with a large enough effect in the signal ratio, with a control signal flat, not every such curve was filed as active; the % refers to the signal ratio;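 note: cells stimulated with 9-cis-retinoic acid as agonist; % is set by controls: 0 for no effect and ±100 for the full control effect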); settings: HEK293T RXRa-UAS-bla, beta-lactamase ratio, antagonist mode; measured here: W530 green channel, cytotoxicity proxy
How it was run: (§1)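 Beta-lactamase reporter inhibition, read as CCF4 fluorescence ratio (ex 405, em 460/530 nm) after 2 h at RT. HEK293T UAS-bla cells, 2500/well, were stimulated with 9-cis-RA at 500 or 100 nM final alongside test compound for 18 h at 37 C.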

[18] = target: Retinoic acid receptor RXR-alpha (Homo sapiens) (UniProt P19793); assay: as above; settings: HEK293T RXRa-UAS-bla, beta-lactamase ratio, antagonist mode
How it was run: as §1

[19] = target: Thyroid hormone receptor beta (Homo sapiens) (UniProt P10828); assay: qHTS assay for small molecule antagonists of thyroid hormone receptor beta signaling (AID 588547; active = well fitted inhibition curve with a large enough effect in the signal ratio, with a control signal flat, not every such curve was filed as active; the % refers to the signal ratio;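 note: cells stimulated with 0.4 nM T3 agonist during compound exposure; % is set by controls: 0 for no effect and ±100 for the full control effect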); settings: TR-UAS-bla HEK293, beta-lactamase ratio, antagonist mode, 18 h
How it was run: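 Inhibition of T3-driven (0.4nM final) beta-lactamase reporter activity was measured over 0.59 nM to 92 uM compound after 18 h at 37 C. The cells were GripTite HEK293 TR-UAS-bla in charcoal/dextran-stripped serum, with CCF4 ratio read-out and IC50 from Hill fits.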

[20] = target: Voltage-gated inwardly rectifying potassium channel KCNH2 (Homo sapiens) (UniProt Q12809); assay: qHTS Assay for Small Molecule Inhibitors of the Human hERG Channel Activity (AID 588834);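 note: top concentration of the series differs between compounds; % is set by controls: 0 for no effect and ±100 for the full control effect; lower thallium flux fluorescence means stronger hERG block; nearly all actives have a fitted effect of over 50% in size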
How it was run: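 hERG block measured as reduced thallium-dye (FluxOR) fluorescence after stimulation buffer addition, read over 2 min. Cells were hERG-BacMam-transduced U2OS exposed to compound ~10 min […]; concentration-response fitted with Hill equation for AC50.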

Voltage-gated inwardly rectifying potassium channel KCNH2 (Homo sapiens), sequence (Q12809 whole entry, looked up): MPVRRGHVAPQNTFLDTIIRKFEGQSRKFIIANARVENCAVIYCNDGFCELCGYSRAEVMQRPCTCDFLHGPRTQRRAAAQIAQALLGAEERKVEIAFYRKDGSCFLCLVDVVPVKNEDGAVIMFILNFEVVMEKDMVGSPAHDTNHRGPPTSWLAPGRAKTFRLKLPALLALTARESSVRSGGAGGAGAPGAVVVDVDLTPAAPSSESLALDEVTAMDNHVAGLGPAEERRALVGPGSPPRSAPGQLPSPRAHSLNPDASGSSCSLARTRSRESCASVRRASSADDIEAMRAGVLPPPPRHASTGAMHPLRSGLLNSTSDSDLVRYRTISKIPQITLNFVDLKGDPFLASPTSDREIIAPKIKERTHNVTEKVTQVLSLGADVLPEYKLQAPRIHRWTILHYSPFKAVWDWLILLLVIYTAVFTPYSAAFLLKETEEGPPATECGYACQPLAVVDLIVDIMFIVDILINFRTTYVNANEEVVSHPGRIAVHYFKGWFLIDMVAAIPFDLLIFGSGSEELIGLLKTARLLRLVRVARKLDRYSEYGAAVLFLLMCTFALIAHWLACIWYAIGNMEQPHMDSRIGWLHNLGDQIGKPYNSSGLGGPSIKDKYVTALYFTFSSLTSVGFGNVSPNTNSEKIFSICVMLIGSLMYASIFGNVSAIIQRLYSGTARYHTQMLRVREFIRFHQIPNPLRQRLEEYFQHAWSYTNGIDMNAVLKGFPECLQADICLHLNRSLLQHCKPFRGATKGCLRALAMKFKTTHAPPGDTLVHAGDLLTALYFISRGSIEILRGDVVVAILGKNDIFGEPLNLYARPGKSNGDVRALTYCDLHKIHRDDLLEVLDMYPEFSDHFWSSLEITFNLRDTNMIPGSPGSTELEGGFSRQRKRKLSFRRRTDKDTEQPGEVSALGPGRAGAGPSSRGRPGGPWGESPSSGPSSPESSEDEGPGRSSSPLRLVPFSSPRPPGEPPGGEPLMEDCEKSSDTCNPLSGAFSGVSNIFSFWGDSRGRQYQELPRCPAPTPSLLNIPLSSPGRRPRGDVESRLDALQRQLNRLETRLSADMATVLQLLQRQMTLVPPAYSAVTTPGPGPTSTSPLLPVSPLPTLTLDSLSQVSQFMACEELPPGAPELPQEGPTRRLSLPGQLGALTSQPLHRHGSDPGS
Retinoic acid receptor RXR-alpha (Homo sapiens), sequence (P19793 whole entry, looked up): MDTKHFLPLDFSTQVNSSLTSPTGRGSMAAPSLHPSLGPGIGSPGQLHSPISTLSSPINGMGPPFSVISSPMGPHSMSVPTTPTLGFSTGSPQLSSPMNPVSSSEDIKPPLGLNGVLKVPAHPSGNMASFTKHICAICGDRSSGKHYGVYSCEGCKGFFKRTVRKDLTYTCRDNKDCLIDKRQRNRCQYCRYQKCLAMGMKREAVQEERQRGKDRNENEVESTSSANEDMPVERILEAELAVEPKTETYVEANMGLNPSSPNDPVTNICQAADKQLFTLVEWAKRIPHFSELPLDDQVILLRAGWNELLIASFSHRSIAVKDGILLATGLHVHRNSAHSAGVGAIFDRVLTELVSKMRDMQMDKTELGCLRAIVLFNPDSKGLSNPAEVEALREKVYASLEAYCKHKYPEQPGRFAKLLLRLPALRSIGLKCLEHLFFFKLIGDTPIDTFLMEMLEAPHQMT
Thyroid hormone receptor beta (Homo sapiens), sequence (P10828 whole entry, looked up): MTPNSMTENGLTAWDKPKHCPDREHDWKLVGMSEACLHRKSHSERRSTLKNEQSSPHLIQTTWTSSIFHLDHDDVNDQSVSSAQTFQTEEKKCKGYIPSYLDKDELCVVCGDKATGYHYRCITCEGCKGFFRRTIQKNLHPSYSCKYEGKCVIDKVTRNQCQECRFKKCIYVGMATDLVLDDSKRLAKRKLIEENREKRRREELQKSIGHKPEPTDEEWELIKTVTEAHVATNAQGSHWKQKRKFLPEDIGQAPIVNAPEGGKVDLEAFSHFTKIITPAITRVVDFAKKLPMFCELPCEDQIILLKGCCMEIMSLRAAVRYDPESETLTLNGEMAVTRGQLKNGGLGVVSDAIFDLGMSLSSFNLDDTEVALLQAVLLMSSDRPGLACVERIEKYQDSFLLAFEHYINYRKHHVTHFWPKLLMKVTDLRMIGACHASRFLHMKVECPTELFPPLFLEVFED

O=C(O)C(Cl)(Cl)Br
inactive: Potency [1] | Potency [2] | Potency [3] | Potency [4] | Potency [5] | Potency [6] | Potency [7] | Potency [8] | Potency [9] | Potency [10] | Potency [11] | Potency [12] | Potency [13] | outcome [15] | Potency [16] | max response [18] 1% | activity change % (negative = inhibition) [19] -3.52% | Potency [20]
-15.6%: max response [14]
1.14%: max response [17]

CC(C)(C)c1ccccc1O
-1.25% and -13.7%: max response [14]
inactive: Potency [1] | Potency [2] | Potency [3] | Potency [4] | Potency [5] | Potency [6] | Potency [7] | Potency [8] | Potency [9] | Potency [10] | Potency [11] | Potency [12] | Potency [13] | outcome [15] | Potency [16] | max response [18] 2.54% and -7.07% | activity change % (negative = inhibition) [19] 3.5% and 10.7% | Potency [20]
-15.4% and -14.5%: max response [17]

Oc1cccc(Cl)c1
-0.103%: max response [17]
inactive: Potency [1] | Potency [2] | Potency [3] | Potency [4] | Potency [5] | Potency [6] | Potency [7] | Potency [8] | Potency [9] | Potency [10] | Potency [11] | Potency [12] | Potency [13] | outcome [15] | Potency [16] | max response [18] 4.02% | activity change % (negative = inhibition) [19] 0.91% | Potency [20]
-0.644%: max response [14]

CN(C)c1ccccc1
-3.38%: max response [14]
5.14%: max response [17]
inactive: Potency [1] | Potency [2] | Potency [3] | Potency [4] | Potency [5] | Potency [6] | Potency [7] | Potency [8] | Potency [9] | Potency [10] | Potency [11] | Potency [12] | Potency [13] | outcome [15] | Potency [16] | max response [18] 5.23% | activity change % (negative = inhibition) [19] -1.14% | Potency [20]

Nc1cccc2ccccc12
-8.8%: max response [17]
inactive: Potency [1] | Potency [2] | Potency [4] | Potency [5] | Potency [8] | Potency [10] | Potency [11] | Potency [12] | Potency [16] | max response [18] -9% | activity change % (negative = inhibition) [19] 1.61% | Potency [20]

C=CC(=O)OCCN(C)C
-14.1%: max response [14]
inactive: Potency [1] | Potency [2] | Potency [3] | Potency [4] | Potency [5] | Potency [6] | Potency [7] | Potency [8] | Potency [9] | Potency [10] | Potency [11] | Potency [12] | Potency [13] | outcome [15] | Potency [16] | max response [18] 5.11% | activity change % (negative = inhibition) [19] -23.4% | Potency [20]
-6.38%: max response [17]

ClCCOCCCl
inactive: Potency [1] | Potency [2] | Potency [3] | Potency [4] | Potency [5] | Potency [6] | Potency [7] | Potency [8] | Potency [9] | Potency [10] | Potency [11] | Potency [12] | Potency [13] | outcome [15] | Potency [16] | max response [18] 4.16% | activity change % (negative = inhibition) [19] 0.0195% | Potency [20]
8.9%: max response [17]
0.666%: max response [14]

COC(=O)Nc1cccc(OC(=O)Nc2cccc(C)c2)c1
inactive: Potency [1] | Potency [3] | Potency [4] | Potency [5] | Potency [6] | Potency [7] | Potency [8] | Potency [9] | Potency [10] | Potency [11] | Potency [12] | Potency [13] | outcome [15] | Potency [16] | max response [18] 4.03% | activity change % (negative = inhibition) [19] -5.68% | Potency [20]
14%: max response [14]
active: Potency [2] 39.8 µM
-2.23%: max response [17]

Nc1ncc([N+](=O)[O-])s1
inactive: Potency [1] | Potency [2] | Potency [3] | Potency [4] | Potency [6] | Potency [7] | Potency [8] | Potency [9] | Potency [10] | Potency [11] | Potency [12] | Potency [13] | outcome [15] | Potency [16] | max response [18] 20% | activity change % (negative = inhibition) [19] -7.23% | Potency [20]
-7.58%: max response [17]
0.224%: max response [14]

CC(C)(Cl)Cl
-1.69%: max response [17]
-10.7%: max response [14]
inactive: Potency [1] | Potency [2] | Potency [4] | Potency [5] | Potency [6] | Potency [7] | Potency [8] | Potency [9] | Potency [10] | Potency [11] | Potency [12] | Potency [13] | outcome [15] | Potency [16] | max response [18] 3.57% | activity change % (negative = inhibition) [19] -3.24% | Potency [20]

CCN(CC)CCO
-4.75%: max response [14]
inactive: Potency [1] | Potency [2] | Potency [3] | Potency [4] | Potency [5] | Potency [6] | Potency [7] | Potency [8] | Potency [9] | Potency [10] | Potency [11] | Potency [12] | Potency [13] | outcome [15] | Potency [16] | max response [18] 35.6% | activity change % (negative = inhibition) [19] -7.98% | Potency [20]
3.45%: max response [17]

C=CCBr
-4.43%: max response [17]
inactive: Potency [1] | Potency [2] | Potency [3] | Potency [4] | Potency [5] | Potency [6] | Potency [7] | Potency [8] | Potency [9] | Potency [10] | Potency [11] | Potency [12] | Potency [13] | outcome [15] | Potency [16] | max response [18] 13.2% | activity change % (negative = inhibition) [19] -19.2% | Potency [20]
-11.7%: max response [14]

Nc1cc(Cl)cc(C(=O)O)c1Cl
0.823% and -3.03%: max response [17]
inactive: Potency [1] | Potency [2] | Potency [3] | Potency [4] | Potency [5] | Potency [6] | Potency [7] | Potency [8] | Potency [9] | Potency [10] | Potency [11] | Potency [12] | Potency [13] | outcome [15] | Potency [16] | max response [18] 5.23% and 3.9% | activity change % (negative = inhibition) [19] -1.41% | Potency [20]
-12.3% and -7.66%: max response [14]

C/C=C/C=O
-18.6%: max response [14]
inactive: Potency [1] | Potency [2] | Potency [3] | Potency [4] | Potency [5] | Potency [6] | Potency [7] | Potency [8] | Potency [9] | Potency [10] | Potency [11] | Potency [12] | Potency [13] | outcome [15] | Potency [16] | activity change % (negative = inhibition) [19] -1.85% | Potency [20]
